The campaign covered roughly 1,300 compounds. About 980 (75%) were called active. Inconclusive results (about 4%) are left out. The list shows a part of the results.
Target: Sulfhydryl oxidase 1 (Homo sapiens) (UniProt O00391)
Assay: QSOX1 enzyme inhibitors, primary screen, biochemical, HyperBlu H2O2 luminescence, HTS (AID 1347420); note: values above 100% were filed as inconclusive
Settings: recombinant QSOX1, HyperBlu H2O2 luminescence; at 12.5 µM; active compounds read high; active = any value above zero

Sequence of Sulfhydryl oxidase 1 (Homo sapiens) (O00391 whole entry, looked up): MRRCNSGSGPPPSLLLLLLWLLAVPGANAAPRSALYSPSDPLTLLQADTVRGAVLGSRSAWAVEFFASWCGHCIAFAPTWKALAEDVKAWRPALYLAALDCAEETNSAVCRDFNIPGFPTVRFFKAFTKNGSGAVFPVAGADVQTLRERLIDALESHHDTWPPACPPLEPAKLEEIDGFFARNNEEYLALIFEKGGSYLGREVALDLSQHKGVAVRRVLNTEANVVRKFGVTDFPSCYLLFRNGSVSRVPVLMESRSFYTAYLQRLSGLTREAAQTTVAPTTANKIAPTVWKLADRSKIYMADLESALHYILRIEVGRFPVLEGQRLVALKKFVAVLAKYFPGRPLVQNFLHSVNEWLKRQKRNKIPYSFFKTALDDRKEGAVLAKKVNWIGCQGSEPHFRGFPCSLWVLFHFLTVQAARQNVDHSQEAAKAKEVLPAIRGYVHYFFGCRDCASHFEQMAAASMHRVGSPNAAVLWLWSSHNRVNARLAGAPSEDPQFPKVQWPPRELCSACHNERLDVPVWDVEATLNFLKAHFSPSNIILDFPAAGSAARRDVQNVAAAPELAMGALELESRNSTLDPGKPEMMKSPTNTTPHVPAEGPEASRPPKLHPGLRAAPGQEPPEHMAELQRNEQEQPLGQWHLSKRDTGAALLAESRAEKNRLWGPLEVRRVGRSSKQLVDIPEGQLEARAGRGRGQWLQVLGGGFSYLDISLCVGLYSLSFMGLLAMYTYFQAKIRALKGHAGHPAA

inhibition, active:
CN1CCc2cccc3c2C1Cc1ccc(O)c(O)c1-3 (configuration not stated) 73.2%
C[C@H](O)C(=O)C1=Nc2c(nc(N)[nH]c2=O)NC1 9.2%
O=c1[nH]cc(F)c(=O)[nH]1 13.9%
C#CC(N)CCC(=O)O (configuration not stated) 13.5%
Cc1nc2sccn2c(=O)c1CCN1CCC(=C(c2ccccc2)c2ccc(F)cc2)CC1 2.9%
O=C(C1CCCCC1)N1CC(=O)N2CCc3ccccc3C2C1 (configuration not stated) 8%
COc1cc2nc(N3CCN(C(=O)C4COc5ccccc5O4)CC3)nc(N)c2cc1OC (configuration not stated) 11.9%
CC(=O)Nc1nnc(S(N)(=O)=O)s1 14.5%
CC(CN(C)C)CN1c2ccccc2CCc2ccccc21 (configuration not stated) 29.4%
NCC(O)C1CCCCCCC1 (configuration not stated) 18.4%
O=C(CCCCCN1CCN(c2ccccc2-c2ccccc2)CC1)NC1CCCc2ccccc21 (configuration not stated) 22.8%
CC(CCc1ccc(O)cc1)NCCc1ccc(O)c(O)c1 (configuration not stated) 83.4%
CC1=C(C(=O)O)N2C(=O)[C@@H](NC(=O)C(N)C3=CCC=CC3)[C@H]2SC1 (some centres not stated) 20.2%
CCCN(CCc1ccccc1)C1CCc2c(O)cccc2C1 (configuration not stated) 14%
O=C(O)Cc1c[nH]c2ccc(O)cc12 47.5%
COC(=O)[C@H]1[C@H]2C[C@H]3c4[nH]c5ccccc5c4CCN3C[C@H]2CC[C@@H]1O 50.6%
Nc1nc(N)c2nc(CNc3ccc(C(=O)NC(CCC(=O)O)C(=O)O)cc3)cnc2n1 (configuration not stated) 34.3%
Nn1nnc2ccccc21 21.7%
O=[N+]([O-])c1ccc(-c2nc(-c3ccc(F)cc3)c(-c3ccncc3)[nH]2)cc1 92.4%
CCCn1c(=O)c2[nH]c(-c3ccc(S(=O)(=O)O)cc3)nc2n(CCC)c1=O 20.3%
CCCCNc1ccc(C(=O)OCCN(C)C)cc1 9.2%
COc1ccccc1N1CCN(CCCNc2c(C)c(=O)n(C)c(=O)n2C)CC1 16.8%
Nc1nc(O)c2nc(Br)n(C3OC4COP(=O)(O)O[C@@H]4C3O)c2n1 (some centres not stated) 9.3%
CC(C)NCC(O)COc1ccc(CC(N)=O)cc1 (configuration not stated) 7.4%
CCCNC(C)C(=O)Nc1ccccc1C (configuration not stated) 3.1%
O=C(c1cc(O)c(O)c([N+](=O)[O-])c1)c1ccccc1F 83.5%
O=C(O)CC1CCCc2ccccc2C1O (configuration not stated) 8.6%
CCN1CCc2nc(N)oc2CC1 48.7%
NC(=O)CNCCC(c1ccccc1)c1ccccc1 1.3%
OCc1cc(C(O)CNCCCCCCOCCCCc2ccccc2)ccc1O (configuration not stated) 34.4%
O=c1ccc2c(OCCCCc3ccccc3)c3ccoc3cc2o1 18.3%
c1ccc(C(NCc2cccnc2)(c2ccccc2)c2ccccc2)cc1 2.5%
CCCCCCCC/C=C\CCCCCCCC(=O)NCc1ccc(O)c(OC)c1 8%
OC[C@H]1NC[C@@H](O)[C@@H]1O 10.5%
COc1ccccc1N1CCN(CC(O)COc2cccc3ccccc23)CC1 (configuration not stated) 11.9%
CC(C)COCC(CN(Cc1ccccc1)c1ccccc1)N1CCCC1 (configuration not stated) 40.1%
CC(=O)N[C@H]1[C@H]([C@H](O)[C@H](O)CO)OC(C(=O)O)=C[C@@H]1O 18.1%
N#Cc1cc2nc(O)c(O)nc2cc1[N+](=O)[O-] 69.8%
CN(C)S(=O)(=O)c1ccc2c(c1)/C(=C/c1cc3c([nH]1)CCCC3)C(=O)N2 52.1%
COc1cc2nc(N3CCCN(C)CC3)nc(NC3CCN(Cc4ccccc4)CC3)c2cc1OC 5.4%
Cc1ccc(Cl)c(Nc2ccccc2C(=O)O)c1Cl 7.8%
CN(C)c1nc2c(Br)c(Br)c(Br)c(Br)c2[nH]1 46.6%
O=C1NC(=O)/C(=C/c2ccc3c(c2)OC(F)(F)O3)S1 21.2%
C[C@]12CC[C@@H]3c4ccc(O)cc4C[C@@H](CCCCCCCCCS(=O)CCCC(F)(F)C(F)(F)F)[C@H]3[C@@H]1CC[C@@H]2O (some centres not stated) 22.3%
Oc1ccccc1O 62.9%
Clc1ccc2c(c1)N=C(N1CCNCC1)c1ccccc1N2 69.5%
CC(C)c1ccc2c(c1)c(SC(C)(C)C)c(CC(C)(C)C(=O)O)n2Cc1ccc(Cl)cc1 0.2%
CC(C)NCC(O)COc1cccc2ccccc12 (configuration not stated) 10.3%
O=C1N(c2ccccc2)c2ccccc2C1(Cc1ccncc1)Cc1ccncc1 7.6%
CC(N)=O 37.1%
O=c1[nH]ccc2c(O)cccc12 41.9%
C=CCc1cccc(/C=N/NC(=O)CN2CCN(Cc3ccccc3)CC2)c1O 1.7%
COc1cccc(OC)c1OCCNCC1COc2ccccc2O1 (configuration not stated) 23.5%
CN=C(NC#N)NCCSCc1nc[nH]c1C 13.2%
CC(C(O)c1ccc(O)cc1)N1CCC(Cc2ccccc2)CC1 (configuration not stated) 4%
COC(=O)C1=C(C)NC(C)=C([N+](=O)[O-])C1c1ccccc1C(F)(F)F (configuration not stated) 59.9%
CCNC(=O)N1CCN(CCCC(c2ccc(F)cc2)c2ccc(F)cc2)CC1 8.8%
CC1=C(/C=C/C(C)=C/C=C/C(C)=C/C(=O)O)C(C)(C)CCC1 11.4%
NCC(O)c1ccc(O)c(O)c1 (configuration not stated) 43.6%
Nc1nc(OCC2CCCCC2)c2[nH]cnc2n1 11.1%
CNC(=O)[C@H]1O[C@@H](n2cnc3c(NCc4ccc(N)cc4)ncnc32)C(O)[C@H]1O (some centres not stated) 32.2%
NC(=O)c1ncn([C@@H]2O[C@H](CO)[C@@H](O)[C@H]2O)n1 6.1%
COCC(=O)O[C@]1(CCN(C)CCCc2nc3ccccc3[nH]2)CCc2cc(F)ccc2[C@@H]1C(C)C 2.9%
CNC[C@H](O)c1cccc(O)c1 17%
CC(C)(C)c1ccc(C(=O)CCCN2CCC(OC(c3ccccc3)c3ccccc3)CC2)cc1 8.3%
CC(C)OC(=O)C(C)(C)Oc1ccc(C(=O)c2ccc(Cl)cc2)cc1 1.9%
Cc1ccc(C(=O)Nc2ccc(S(=O)(=O)[O-])c3c2C(S(=O)(=O)[O-])=[C+]C(S(=O)(=O)O)=[C+]3)cc1NC(=O)c1cccc(NC(=O)Nc2cccc(C(=O)Nc3cc(C(=O)Nc4ccc(S(=O)(=O)[O-])c5c4C(S(=O)(=O)[O-])=[C+]C(S(=O)(=O)O)=[C+]5)ccc3C)c2)c1 17.8%
OC[C@H]1O[C@@H](n2cnc3c(NC4CCCC4)ncnc32)C(O)[C@H]1O (some centres not stated) 4%
CC1CCN(CC[C@H]2CCCN2S(=O)(=O)c2cccc(O)c2)CC1 2.8%
CCOC(=O)C(C)Oc1cccc2c(=O)n(CC(=O)Nc3ccc4c(c3)OCCO4)ccc12 (configuration not stated) 9.3%
CCCc1c(OCCCOc2ccc(OCC(=O)O)cc2)ccc(C(C)=O)c1O 17.6%
C[C@H]1c2cccc(O)c2C(O)=C2C(=O)[C@]3(O)C(O)=C(C(N)=O)C(=O)[C@@H](N(C)C)[C@@H]3[C@@H](O)[C@@H]21 39.9%
CNC(=O)c1cc2c(cn1)[nH]c1ccccc12 4.2%
CCN(Cc1ccncc1)C(=O)C(CO)c1ccccc1 (configuration not stated) 1.5%
CN(Cc1cnc2nc(N)nc(N)c2n1)c1ccc(C(=O)N[C@@H](CCC(=O)O)C(=O)O)cc1 3.6%
CN(C)c1nc(N(C)C)nc(N(C)C)n1 31.3%
Cc1cc(C(C)(C)C)c(O)c(C)c1CC1=NCCN1 11.2%
CC(=O)OCC(=O)[C@@]1(O)CC[C@H]2[C@@H]3CCC4=CC(=O)CC[C@]4(C)[C@H]3C(=O)C[C@@]21C 6.5%
O=C(/C=C/c1ccc(O)c(O)c1)OCCc1ccccc1 98.9%
COc1cc(C(O)CO)ccc1OS(=O)(=O)O (configuration not stated) 2.7%

inhibition, inactive:
FC(F)(F)c1ccccc1-n1ccnc1 -11.4%
CCn1ccnc1CC1COc2ccccc2O1 (configuration not stated) -2.8%
O=P(O)(O)C(Cl)(Cl)P(=O)(O)O -4.1%
C(=C\c1ccccc1)/CN1CCN(C(c2ccccc2)c2ccccc2)CC1 -9.7%
CCCOC(=O)c1c(-c2ccccc2)nc(CC)c(C(=O)SCC)c1CCC -2.7%
O=C1CC2(CCCC2)CC(=O)N1CCCCN1CCN(c2ncccn2)CC1 -6.6%
CN1Cc2c(N)cccc2C(c2ccccc2)C1 (configuration not stated) -2.6%
CC#CCOC(=O)c1c(C)nc2sc3c(c2c1N)CCC(O)C3 (configuration not stated) -4.2%
O=C(O)CCC(=O)N1CCCC1C(=O)O (configuration not stated) -11.1%
Cc1ccc(/C(=C\CN2CCCC2)c2ccccn2)cc1 -62.9%
CC(N=C(NC#N)Nc1ccncc1)C(C)(C)C (configuration not stated) -10.9%
C[C@H](CS)C(=O)N1CCC[C@H]1C(=O)O -8.3%
O=C(O)c1cc(=O)c2ccccc2[nH]1 -7.5%
CC(C)NCC(O)COc1ccc(COCCOC(C)C)cc1 (configuration not stated) -12.7%
C[C@H](NC(CCc1ccccc1)C(=O)O)C(=O)N1CCC[C@H]1C(=O)O (some centres not stated) -5.7%
NO -43.8%
CC(=O)O[C@]1(C(C)=O)CC[C@H]2[C@@H]3C=C(Cl)C4=CC(=O)[C@@H]5C[C@@H]5[C@]4(C)[C@H]3CC[C@@]21C -5.1%
CN(C)CCCN1c2ccccc2CCc2ccc(Cl)cc21 -0.4%
CC/C(=C(\c1ccccc1)c1ccc(OCCN(C)C)cc1)c1ccccc1 -2.1%
CNCCC(Oc1ccc(C(F)(F)F)cc1)c1ccccc1 (configuration not stated) -9.7%
COc1cc2c(c(OC)c1OC)-c1ccc(OC)c(=O)cc1[C@@H](NC(C)=O)CC2 -1%
NCC1OC(O[C@@H]2[C@H](O)C(OC3C(O)C(N)CC(N)C3OC3OC(CO)C(O)C(O)C3N)O[C@@H]2CO)C(N)C(O)C1O (some centres not stated) -0.2%

From PubChem BioAssay AID1347420 (Sanford-Burnham Center for Chemical Genomics, 2020)
